Assay results from PubChem BioAssay.
Values joined by “and” are separate entries in the source; they are usually repeats but may differ in a detail not shown here. Equal entries are not always repeated. Active and inactive are the calls of the source.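 The calls were made as follows, unless noted: active = thallium flux through the channel raised or lowered by more than 3 SD from vehicle-only wells, actives on both sides; inactive = the rest.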

Columns and labels:
[1] = hESC survival regulators, cell-based (AID 493140; call rule not given here;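 also: cells exposed to compounds for four days before counting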); conditions: human embryonic stem cell survival screen; stronger effect = higher value
[2] = liver-stage malaria parasite growth inhibition, primary screen, cell-based, HepG2, luciferase luminescence, HepG2 viability (AID 624349; in the data active = parasite load remaining mostly below about 12%, no sharp cut-off; inactive = mostly above about 10%;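 also: 100% = mean of DMSO negative control wells on the same plate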); conditions: P. berghei liver stage in HepG2, luciferase luminescence, concentration not given here; parasite load remaining: stronger effect = lower value; viability: measured here: HepG2 viability without parasites
[3] = Cy5 fluorescence interference with SSB-bound oligo, artefact control for HCV NS3 helicase inhibitor project, biochemical, NIH Clinical Collection, E. coli SSB (AID 743268; call rule not given here)
[4] = modulation of C. elegans fzo-1 (AID 1259413; call rule not given here;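 also: fzo-1 mutant C. elegans worms in liquid wells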); conditions: C. elegans fzo-1 modulator screen, mean read-out; stronger effect = higher value
[5] = viability rescue of complex I mutant cybrids, primary screen, cell-based, galactose medium, ATP luminescence (AID 1645843;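 active = z-score of at least 1.8 in each of two replicates, scored against plate mean and spread of sample wells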;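 also: positive z means more ATP and so rescue of galactose-driven cybrid death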); conditions: complex I mutant cybrid cells, 72 h, stronger effect = higher value
[6] = system: F380Y/beta1; test: modulators of BK channel variants, profiling panel, selectivity assay, cell-based, U2OS BacMam, thallium flux, beta subunits (AID 1259406); conditions: at 30 µM;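 also: initial slope of Thallos dye fluorescence rise after thallium is added; log ratio against the mean of 0.3% DMSO vehicle wells on the same plate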
[7] = system: F380Y/beta4; test: as above; conditions: at 30 µM
[8] = system: R275C; test: as above; conditions: at 30 µM
[9] = system: R275C/beta1; test: as above; conditions: at 30 µM
[10] = system: R275C/beta2Delta; test: as above; conditions: at 30 µM
[11] = system: R275C/beta4; test: as above; conditions: at 30 µM
[12] = system: R275C/Slo1WT/beta2; test: as above; conditions: at 30 µM
[13] = polyglutamine-triggered caspase-3 activation inhibitors, cell-based (AID 1583); conditions: polyglutamine-induced caspase-3 activation, cell assay; stronger effect = higher value;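 tested at 10 µM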
[14] = suppressors of polyQ aggregation in yeast, 75Q-TubU reporter (AID 1593); conditions: Yeast 75Q polyglutamine aggregation reporter
[15] = inhibitors of mitochondrial cytochrome c release, biochemical, purified mitochondria (AID 1603); conditions: stronger effect = lower value;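 also: mouse liver mitochondria challenged with calcium chloride; signal normalized to the plate average as 100%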
[16] = inhibitors of polyQ protein aggregation (AID 1604); conditions: polyglutamine-induced protein aggregation inhibition assay; stronger effect = higher value; tested at 2.5 µM
[17] = enhancers of glutamate uptake in motor neurons, MN-1 cell line (AID 1612); conditions: MN-1 motor neuron cells, stronger effect = higher value;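 also: tested at 1 µM final; 0% = mean of DMSO vehicle wells on each plate; positive means more glutamate uptake than control and negative means less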
[18] = suppressors of polyglutamine aggregation in yeast, 75Q-TubH (AID 1616); conditions: S. cerevisiae 75Q-TubH polyglutamine aggregation suppression; stronger effect = higher value
[19] = system: Hepatitis C virus NS3 helicase; test: HCV NS3 helicase inhibitors, primary screen, biochemical, fluorescence polarization, LOPAC1280 library (AID 687035; in the data active = inhibition above about 37%); conditions: Purified HCV NS3 helicase, Cy5-dT15 ssDNA binding fluorescence polarization; stronger effect = higher value; concentration not given here

CC(=O)[C@H]1CC[C@H]2[C@@H]3C[C@H](C)C4=CC(=O)CC[C@]4(C)[C@H]3[C@@H](O)C[C@]12C
84.9% and 91.5%: viability [2]
inactive: survival [1] 6.42 | parasite load remaining [2] 57.6% and 67.9% | fluorescence ratio [3] 0.93 | mean signal [4] 277 | z-score [5] -0.825 | log fold change Tl+ flux [6] -0.00433 | log fold change Tl+ flux [7] -0.0204 | log fold change Tl+ flux [8] -0.0356 | log fold change Tl+ flux [9] 0.0813 | log fold change Tl+ flux [10] 0.0373 | log fold change Tl+ flux [11] -0.0699 | log fold change Tl+ flux [12] -0.105

C[C@]12CCC(=O)C=C1CC[C@@H]1[C@@H]2[C@@H](O)C[C@@]2(C)[C@H]1CC[C@]2(O)C(=O)COC(=O)CCC(=O)O
inactive: parasite load remaining [2] 82.9% | fluorescence ratio [3] 0.99 | mean signal [4] 257 | z-score [5] -0.315 | log fold change Tl+ flux [6] -0.0186 | log fold change Tl+ flux [7] 0.0128 | log fold change Tl+ flux [8] 0.0834 | log fold change Tl+ flux [9] 0.0319 | log fold change Tl+ flux [10] 0.0103 | log fold change Tl+ flux [11] -0.0484 | log fold change Tl+ flux [12] -0.0271
105%: viability [2]

C[C@H](CCC(=O)O)[C@H]1CC[C@H]2[C@@H]3C(=O)C[C@@H]4CC(=O)CC[C@]4(C)[C@H]3CC(=O)[C@]12C
inactive: parasite load remaining [2] 41.4% and 59.6% | fluorescence ratio [3] 0.97 | mean signal [4] 247 | log fold change Tl+ flux [6] -0.0273 | log fold change Tl+ flux [7] -0.0104 | log fold change Tl+ flux [8] -0.000869 | log fold change Tl+ flux [9] -0.0193 | log fold change Tl+ flux [10] -0.00319 | log fold change Tl+ flux [11] 0.0134 | log fold change Tl+ flux [12] -0.0176
47.4% and 73.1%: viability [2]

CC[C@H](C)C(=O)O[C@H]1C[C@H](O)C=C2C=C[C@H](C)[C@H](CC[C@@H](O)C[C@@H](O)CC(=O)O)[C@H]21
inactive: parasite load remaining [2] 98.4% | fluorescence ratio [3] 1.01 | mean signal [4] 245 | z-score [5] 0.175 | log fold change Tl+ flux [6] -0.03 | log fold change Tl+ flux [7] 0.0119 | log fold change Tl+ flux [8] -0.0381 | log fold change Tl+ flux [9] -0.014 | log fold change Tl+ flux [10] 0.0137 | log fold change Tl+ flux [11] -0.0312 | log fold change Tl+ flux [12] -0.0454
77.5%: viability [2]

COc1ccc2cc(CCC(C)=O)ccc2c1
13.8%: glutamate uptake change [17]
0.11: score [14]
0.7: cytochrome c release ratio [15]
inactive: survival [1] 4.83 | mean signal [4] 213 | z-score [5] 0.395 and 0.51 | log fold change Tl+ flux [6] -0.0534 | log fold change Tl+ flux [12] -0.0751
10.1%: inhibition [13]
0.329: aggregation suppression score [18]
active: fluorescence ratio [3] 0.1 | log fold change Tl+ flux [7] -0.162 | log fold change Tl+ flux [8] -0.0871 | log fold change Tl+ flux [9] -0.284 | log fold change Tl+ flux [10] -0.233 | log fold change Tl+ flux [11] -0.216
91.3%: inhibition of aggregation [16]

CC(C)Oc1ccc2c(=O)c(-c3ccccc3)coc2c1
inactive: parasite load remaining [2] 170% | fluorescence ratio [3] 1.05 | mean signal [4] 191 | z-score [5] -0.74 | log fold change Tl+ flux [6] -0.0734 | log fold change Tl+ flux [7] -0.0682 | log fold change Tl+ flux [8] -0.0788 | log fold change Tl+ flux [11] -0.0145 | log fold change Tl+ flux [12] 0.013
63.7%: viability [2]
active: log fold change Tl+ flux [9] -0.122 | log fold change Tl+ flux [10] -0.0975

CC(COc1ccccc1)NC(C)C(O)c1ccc(O)cc1 (centres undefined)
103% and 49.4% and 92.3%: viability [2]
inactive: survival [1] 10.8 | parasite load remaining [2] 51.4% and 31.5% and 101% | fluorescence ratio [3] 1 | mean signal [4] 247 | z-score [5] 0.74 | log fold change Tl+ flux [6] 0.0456 | log fold change Tl+ flux [7] 0.0762 | log fold change Tl+ flux [8] 0.0486 | log fold change Tl+ flux [9] 0.000959 | log fold change Tl+ flux [10] 0.0577 | log fold change Tl+ flux [11] 0.0625 | log fold change Tl+ flux [12] 0.0192

CC(C)(C)NC[C@H](O)COc1nsnc1N1CCOCC1
97.8% and 98% and 104%: viability [2]
inactive: survival [1] 4.17 | parasite load remaining [2] 64.7% and 81.2% and 46% | fluorescence ratio [3] 0.99 | mean signal [4] 275 | z-score [5] 0.57 and -0.2 and 0.33 | log fold change Tl+ flux [6] -0.0365 | log fold change Tl+ flux [7] 0.0021 | log fold change Tl+ flux [8] -0.000858 | log fold change Tl+ flux [9] -0.0605 | log fold change Tl+ flux [10] -0.0488 | log fold change Tl+ flux [11] -0.0714 | log fold change Tl+ flux [12] -0.0819

Cc1onc(-c2ccccc2)c1-c1ccc(S(N)(=O)=O)cc1
inactive: parasite load remaining [2] 163% and 88.9% | fluorescence ratio [3] 1 | mean signal [4] 275 | z-score [5] -0.505 | log fold change Tl+ flux [6] 0.0307 | log fold change Tl+ flux [7] 0.0618 | log fold change Tl+ flux [8] 0.0179 | log fold change Tl+ flux [9] 0.0767 | log fold change Tl+ flux [10] 0.0842 | log fold change Tl+ flux [11] 0.0327 | log fold change Tl+ flux [12] -0.0445
90.7% and 71.3%: viability [2]

C[C@]12CCC(=O)C=C1CC[C@@H]1[C@@H]2C(=O)C[C@@]2(C)[C@H]1CC[C@]2(O)C(=O)CO
inactive: survival [1] 29.6 | parasite load remaining [2] 29.2% and 101% and 66.2% | inhibition [19] 1% | fluorescence ratio [3] 0.97 | mean signal [4] 220 | z-score [5] 0.195 | log fold change Tl+ flux [6] -0.034 | log fold change Tl+ flux [7] -0.00179 | log fold change Tl+ flux [8] -0.0438 | log fold change Tl+ flux [9] -0.0165 | log fold change Tl+ flux [10] -0.0316 | log fold change Tl+ flux [11] 0.0193 | log fold change Tl+ flux [12] 0.0155
48% and 86.7% and 71%: viability [2]
